# Measurements from the supplement of paper PMC10849652.
# About 7,900 targets were measured; listed, in parts, are those with a hit and a random draw of the rest. About 0.6% of all pairs of compound and target were hits. Unmarked numbers belong to inactive results.
# Compound: Cc1cc(SCc2sc(-c3ccc(C(F)(F)F)cc3)nc2C)ccc1OCC(=O)O
# Test: log2 fold change, soluble protein after heating vs DMSO (PISA); higher = thermal stabilisation; K562 cells, 10 uM, 30 min; active = over 0.2 and 3.5 SD of the protein, either way, in both replicates (recomputed)
# In short: (§1)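 K562 cells at 2×10^6 cells/mL were given 10 μM compound for 30 min. Aliquots then went through 3 min of heating across 48°C-58°C, were pooled, and were extracted in PBS with 0.5% NP-40 at 4°C, and the supernatant after 21,000xg for 90 min was quantified by TMTpro 16plex LC-MS/MS with channel sums equalised. Thermal stability relative to control samples, from duplicates, is given as log2 fold change.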
# Sequence of UniProt Q07973 (Q07973 whole entry, looked up): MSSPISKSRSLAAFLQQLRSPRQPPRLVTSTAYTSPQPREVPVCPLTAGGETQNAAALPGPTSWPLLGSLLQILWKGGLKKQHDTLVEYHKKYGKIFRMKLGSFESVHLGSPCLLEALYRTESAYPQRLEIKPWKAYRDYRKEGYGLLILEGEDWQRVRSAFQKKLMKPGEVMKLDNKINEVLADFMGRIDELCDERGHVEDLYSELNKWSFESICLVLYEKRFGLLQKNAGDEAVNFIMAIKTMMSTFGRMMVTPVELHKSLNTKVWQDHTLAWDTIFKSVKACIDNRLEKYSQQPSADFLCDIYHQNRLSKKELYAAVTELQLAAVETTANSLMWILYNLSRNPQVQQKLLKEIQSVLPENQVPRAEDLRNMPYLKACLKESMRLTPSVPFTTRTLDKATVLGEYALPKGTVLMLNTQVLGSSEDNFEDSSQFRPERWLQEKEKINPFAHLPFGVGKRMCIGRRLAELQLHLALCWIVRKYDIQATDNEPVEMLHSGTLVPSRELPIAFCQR
# Sequence of UniProt Q8NBI2 (Q8NBI2 whole entry, looked up): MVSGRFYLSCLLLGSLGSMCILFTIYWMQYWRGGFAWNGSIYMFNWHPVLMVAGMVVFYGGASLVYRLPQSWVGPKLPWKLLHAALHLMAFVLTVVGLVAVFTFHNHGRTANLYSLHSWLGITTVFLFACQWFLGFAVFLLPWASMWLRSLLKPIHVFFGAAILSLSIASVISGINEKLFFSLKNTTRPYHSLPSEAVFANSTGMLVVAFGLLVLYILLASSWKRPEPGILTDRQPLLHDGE
# Sequence of UniProt P25774 (P25774 whole entry, looked up): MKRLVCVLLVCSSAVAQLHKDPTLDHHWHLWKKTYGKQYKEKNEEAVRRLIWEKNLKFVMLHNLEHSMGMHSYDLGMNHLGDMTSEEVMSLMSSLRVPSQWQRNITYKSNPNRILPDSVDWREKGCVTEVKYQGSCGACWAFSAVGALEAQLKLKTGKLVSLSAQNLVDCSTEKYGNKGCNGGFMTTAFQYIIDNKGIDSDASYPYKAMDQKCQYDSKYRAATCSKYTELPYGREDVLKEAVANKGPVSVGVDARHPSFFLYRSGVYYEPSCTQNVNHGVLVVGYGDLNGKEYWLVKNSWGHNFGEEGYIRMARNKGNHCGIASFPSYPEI
# Sequence of UniProt Q9UER7 (Q9UER7 whole entry, looked up): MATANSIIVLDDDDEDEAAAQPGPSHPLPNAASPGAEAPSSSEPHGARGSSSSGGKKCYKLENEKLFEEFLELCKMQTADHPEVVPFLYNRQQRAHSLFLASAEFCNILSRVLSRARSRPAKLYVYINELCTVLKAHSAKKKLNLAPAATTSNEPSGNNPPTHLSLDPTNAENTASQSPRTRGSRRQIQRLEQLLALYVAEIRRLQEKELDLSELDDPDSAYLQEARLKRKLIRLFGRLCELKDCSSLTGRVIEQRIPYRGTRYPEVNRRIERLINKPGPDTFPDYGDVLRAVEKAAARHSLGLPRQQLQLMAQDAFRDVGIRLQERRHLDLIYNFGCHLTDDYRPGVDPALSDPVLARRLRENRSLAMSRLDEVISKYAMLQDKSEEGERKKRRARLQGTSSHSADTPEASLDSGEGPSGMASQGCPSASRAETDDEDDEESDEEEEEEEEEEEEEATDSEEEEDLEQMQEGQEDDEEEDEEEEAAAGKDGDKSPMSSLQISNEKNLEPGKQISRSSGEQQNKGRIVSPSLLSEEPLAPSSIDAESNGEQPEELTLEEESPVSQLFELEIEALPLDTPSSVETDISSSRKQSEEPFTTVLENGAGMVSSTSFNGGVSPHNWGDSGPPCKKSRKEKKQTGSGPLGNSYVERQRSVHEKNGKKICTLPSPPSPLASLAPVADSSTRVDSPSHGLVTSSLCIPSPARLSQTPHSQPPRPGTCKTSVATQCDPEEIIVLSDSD
# Sequence of UniProt P0CG12 (P0CG12 whole entry, looked up): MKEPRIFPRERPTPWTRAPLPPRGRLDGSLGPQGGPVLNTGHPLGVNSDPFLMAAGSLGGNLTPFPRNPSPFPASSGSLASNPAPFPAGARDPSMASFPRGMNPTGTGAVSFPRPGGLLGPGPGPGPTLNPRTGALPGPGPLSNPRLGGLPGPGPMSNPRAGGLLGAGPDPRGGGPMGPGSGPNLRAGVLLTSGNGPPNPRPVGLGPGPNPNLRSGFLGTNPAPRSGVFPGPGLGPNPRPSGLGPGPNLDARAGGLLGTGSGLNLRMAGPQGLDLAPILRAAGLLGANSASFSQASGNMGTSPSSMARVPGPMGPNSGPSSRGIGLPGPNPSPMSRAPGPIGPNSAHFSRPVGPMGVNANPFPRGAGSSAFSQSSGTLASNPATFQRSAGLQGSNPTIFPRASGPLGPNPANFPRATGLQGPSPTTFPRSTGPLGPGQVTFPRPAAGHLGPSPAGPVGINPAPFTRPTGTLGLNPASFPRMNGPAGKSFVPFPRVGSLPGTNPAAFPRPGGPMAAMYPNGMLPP
# Sequence of UniProt Q2TBE0 (Q2TBE0 whole entry, looked up): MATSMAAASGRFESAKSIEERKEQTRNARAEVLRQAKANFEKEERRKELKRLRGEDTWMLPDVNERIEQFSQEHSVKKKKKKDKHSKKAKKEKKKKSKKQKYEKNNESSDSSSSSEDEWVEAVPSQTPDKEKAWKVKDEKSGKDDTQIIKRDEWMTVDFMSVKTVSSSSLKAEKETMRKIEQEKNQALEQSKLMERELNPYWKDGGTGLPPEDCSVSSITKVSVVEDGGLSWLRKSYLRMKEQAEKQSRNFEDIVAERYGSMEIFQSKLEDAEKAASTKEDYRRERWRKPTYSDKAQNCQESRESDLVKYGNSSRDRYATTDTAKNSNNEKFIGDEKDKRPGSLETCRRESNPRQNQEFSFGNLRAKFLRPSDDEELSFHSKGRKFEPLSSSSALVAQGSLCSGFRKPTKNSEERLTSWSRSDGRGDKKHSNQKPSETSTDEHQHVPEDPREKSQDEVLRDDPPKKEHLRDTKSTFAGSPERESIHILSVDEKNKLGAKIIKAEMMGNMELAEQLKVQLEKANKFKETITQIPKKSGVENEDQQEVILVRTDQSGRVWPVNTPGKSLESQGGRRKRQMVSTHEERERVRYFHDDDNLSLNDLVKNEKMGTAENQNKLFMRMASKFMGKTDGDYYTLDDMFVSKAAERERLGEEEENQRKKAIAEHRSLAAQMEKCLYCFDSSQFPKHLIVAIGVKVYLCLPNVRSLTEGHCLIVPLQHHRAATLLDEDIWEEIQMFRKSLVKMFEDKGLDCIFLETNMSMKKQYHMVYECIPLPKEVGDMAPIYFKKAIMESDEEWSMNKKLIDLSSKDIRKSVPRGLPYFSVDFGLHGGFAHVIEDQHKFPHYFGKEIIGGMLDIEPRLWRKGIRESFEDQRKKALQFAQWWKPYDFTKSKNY
# Sequence of UniProt Q6P1L5 (Q6P1L5 whole entry, looked up): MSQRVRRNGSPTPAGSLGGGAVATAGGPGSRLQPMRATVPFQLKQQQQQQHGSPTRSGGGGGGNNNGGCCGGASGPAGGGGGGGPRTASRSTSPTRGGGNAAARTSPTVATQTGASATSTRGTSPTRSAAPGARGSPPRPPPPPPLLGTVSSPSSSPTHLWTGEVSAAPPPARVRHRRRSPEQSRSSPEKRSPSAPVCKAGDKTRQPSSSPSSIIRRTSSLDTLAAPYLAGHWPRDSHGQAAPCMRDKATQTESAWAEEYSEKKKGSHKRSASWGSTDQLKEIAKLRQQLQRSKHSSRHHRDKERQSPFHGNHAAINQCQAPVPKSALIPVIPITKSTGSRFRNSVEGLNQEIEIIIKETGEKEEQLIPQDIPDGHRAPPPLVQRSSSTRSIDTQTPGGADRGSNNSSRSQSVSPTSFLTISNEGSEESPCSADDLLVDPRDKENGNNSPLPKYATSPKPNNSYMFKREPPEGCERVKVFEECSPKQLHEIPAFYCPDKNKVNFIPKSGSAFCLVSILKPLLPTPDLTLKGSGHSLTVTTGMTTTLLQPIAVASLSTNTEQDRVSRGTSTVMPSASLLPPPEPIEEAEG
# Sequence of UniProt Q4LDG9 (Q4LDG9 whole entry, looked up): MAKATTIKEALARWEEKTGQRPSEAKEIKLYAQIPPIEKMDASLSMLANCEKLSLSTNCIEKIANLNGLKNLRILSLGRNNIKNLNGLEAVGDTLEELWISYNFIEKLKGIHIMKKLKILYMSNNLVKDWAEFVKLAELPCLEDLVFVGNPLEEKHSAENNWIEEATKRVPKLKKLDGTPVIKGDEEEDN
# Sequence of UniProt Q8N612 (Q8N612 whole entry, looked up): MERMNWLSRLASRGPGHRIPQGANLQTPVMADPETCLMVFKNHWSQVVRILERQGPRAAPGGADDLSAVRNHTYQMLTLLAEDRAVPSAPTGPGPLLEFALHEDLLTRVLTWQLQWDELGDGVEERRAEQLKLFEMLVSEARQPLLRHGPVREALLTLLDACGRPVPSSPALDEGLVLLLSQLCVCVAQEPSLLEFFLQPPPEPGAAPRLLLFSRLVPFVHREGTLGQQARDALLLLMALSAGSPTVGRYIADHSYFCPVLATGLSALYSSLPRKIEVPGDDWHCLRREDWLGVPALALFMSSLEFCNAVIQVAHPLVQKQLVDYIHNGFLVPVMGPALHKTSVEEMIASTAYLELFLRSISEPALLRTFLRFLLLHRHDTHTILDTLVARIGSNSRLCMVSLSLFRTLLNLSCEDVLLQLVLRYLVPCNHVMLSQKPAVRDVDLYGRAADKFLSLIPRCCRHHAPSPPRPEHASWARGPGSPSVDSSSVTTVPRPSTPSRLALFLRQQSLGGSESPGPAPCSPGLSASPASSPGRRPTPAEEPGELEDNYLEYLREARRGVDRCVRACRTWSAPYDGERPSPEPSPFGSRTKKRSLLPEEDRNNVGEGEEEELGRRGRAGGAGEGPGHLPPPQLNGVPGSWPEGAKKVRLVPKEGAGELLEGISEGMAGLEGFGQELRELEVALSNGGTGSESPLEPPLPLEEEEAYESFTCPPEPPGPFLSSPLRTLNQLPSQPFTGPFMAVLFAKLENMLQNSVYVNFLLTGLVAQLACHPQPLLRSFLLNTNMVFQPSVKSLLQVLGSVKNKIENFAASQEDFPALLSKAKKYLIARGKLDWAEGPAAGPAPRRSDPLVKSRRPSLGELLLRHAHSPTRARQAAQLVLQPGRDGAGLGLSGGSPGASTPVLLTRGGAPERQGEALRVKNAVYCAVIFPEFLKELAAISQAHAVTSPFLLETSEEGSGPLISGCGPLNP
row,Target,log2 fold change
1,EIF2AK3 (UniProt Q9NZJ5),0.188
2,CTSS (UniProt P25774),0.045
3,CWF19L2 (UniProt Q2TBE0),-0.001
4,DNAL1 (UniProt Q4LDG9),-0.102
5,DCAF4 (UniProt Q8WV16),-0.056
6,CYB561A3 isoform 2 (UniProt Q8NBI2),-0.014
7,ELOVL5 isoform 2 (UniProt Q9NYP7),0.082
8,DENND10 (UniProt Q8TCE6),0.03
9,DAXX (UniProt Q9UER7),0.006
10,DLK1 (UniProt P80370),-0.058
11,FAM117B (UniProt Q6P1L5),0.257
12,FAM241A (UniProt Q8N8J7),-0.034
13,EDRF1 (UniProt Q3B7T1),0.134
14,DERPC (UniProt P0CG12),-0.113
15,F2RL3 (UniProt Q96RI0),-0.059
16,EIF4G1 (UniProt Q04637),0.227
17,ELOVL7 (UniProt A1L3X0),0.025
18,EIF4G3 isoform 3 (UniProt O43432),0.075
19,ENTR1 (UniProt Q96C92),0.048
20,DEGS1 (UniProt O15121),-0.078
21,FAM160A2 isoform 2 (UniProt Q8N612),0.212
22,CYP24A1 (UniProt Q07973),-0.13

# Compound: Cc1ccc(-n2nc(C(C)(C)C)cc2NC(=O)Nc2ccc(OCCN3CCOCC3)c3ccccc23)cc1 [doramapimod]
# Test: as above
# In short: as §1
row,Target,log2 fold change
1,EIF2AK3 (UniProt Q9NZJ5),0.032
2,DOLPP1 (UniProt Q86YN1),-0.026
3,CTSS (UniProt P25774),0.043
4,CWF19L2 (UniProt Q2TBE0),-0.021
5,DNAL1 (UniProt Q4LDG9),-0.067
6,CYB561A3 isoform 2 (UniProt Q8NBI2),0.021
7,DAXX (UniProt Q9UER7),0
8,DLK1 (UniProt P80370),0.002
9,FAM117B (UniProt Q6P1L5),0.21
10,FAM241A (UniProt Q8N8J7),-0.018
11,DERPC (UniProt P0CG12),-0.099
12,FADS1 (UniProt F5GYH4),0.106
13,EIF4G3 isoform 3 (UniProt O43432),0.013
14,DENND1A isoform 6 (UniProt Q8TEH3),0.374
15,FAM160A2 isoform 2 (UniProt Q8N612),-0.003
16,CYP24A1 (UniProt Q07973),0.283

# Compound: Cc1ccc(C(=O)N(CCCN)[C@@H](c2nc3cc(Cl)ccc3c(=O)n2Cc2ccccc2)C(C)C)cc1 [ispinesib]
# Test: as above
# In short: as §1
row,Target,log2 fold change
1,DOLPP1 (UniProt Q86YN1),0.358 (active)
2,CTSS (UniProt P25774),0.049
3,CWF19L2 (UniProt Q2TBE0),-0.115
4,DNAL1 (UniProt Q4LDG9),-0.082
5,DCAF4 (UniProt Q8WV16),-0.165
6,CYB561A3 isoform 2 (UniProt Q8NBI2),-0.139
7,ELOVL5 isoform 2 (UniProt Q9NYP7),-0.311
8,DENND10 (UniProt Q8TCE6),-0.021
9,DAXX (UniProt Q9UER7),-0.062
10,EGR1 (UniProt P18146),0.36
11,FAM117B (UniProt Q6P1L5),-0.057
12,FAM241A (UniProt Q8N8J7),-0.069
13,EDRF1 (UniProt Q3B7T1),-0.24
14,DERPC (UniProt P0CG12),0.07
15,EEF2K (UniProt O00418),-0.208
16,F2RL3 (UniProt Q96RI0),0.004
17,EIF4G3 isoform 3 (UniProt O43432),-0.02
18,EPHB4 (UniProt P54760),-0.016
19,FAM160A2 isoform 2 (UniProt Q8N612),-0.192
20,CYP24A1 (UniProt Q07973),-0.244
